# According to publication PMC7862700, “An all-to-all approach to the identification of sequence-specific readers for epigenetic DNA modifications on cytosine”:
# How the values were obtained:
# Experiment in all cases: DAPPL (digital affinity profiling via proximity ligation, sequencing); 10 mM Tris-HCl pH 7.5, 50 mM NaCl, 1 mM DTT, 4% glycerol, room temperature, 30 min; GST-TFs on glutathione beads, 16-mer random dsDNA library, 0.1% formaldehyde crosslink after washing; high values mean tight binding
# [1] = target: T1, FLI1 (Homo sapiens, UniProt Q01543 1-452); conditions: protein: recombinant; tags: N-terminal GST; dsDNA, one strand shown
# T1 sequence: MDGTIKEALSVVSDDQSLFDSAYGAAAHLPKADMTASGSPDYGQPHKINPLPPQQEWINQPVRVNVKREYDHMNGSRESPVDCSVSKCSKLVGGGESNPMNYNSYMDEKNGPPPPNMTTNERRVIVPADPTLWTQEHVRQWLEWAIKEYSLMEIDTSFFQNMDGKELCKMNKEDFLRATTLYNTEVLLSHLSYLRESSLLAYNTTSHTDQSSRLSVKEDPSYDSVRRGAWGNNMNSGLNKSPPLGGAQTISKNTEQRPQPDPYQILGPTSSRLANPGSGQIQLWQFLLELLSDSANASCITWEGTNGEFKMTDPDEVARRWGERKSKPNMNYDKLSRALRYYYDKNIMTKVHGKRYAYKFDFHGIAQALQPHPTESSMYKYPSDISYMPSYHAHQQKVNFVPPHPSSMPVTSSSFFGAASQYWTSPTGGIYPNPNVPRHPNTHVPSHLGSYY
# Summary of the method: (§1)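 GST fusions of human transcription factors were expressed in yeast and captured with glutathione beads. Once given DNA barcodes and pooled alongside a tag-only sample, they were incubated for 30 min at room temperature with 200 nmole of a random double-stranded 16-mer DNA library in Tris/NaCl/DTT/glycerol buffer, then washed, crosslinked (0.1% formaldehyde), proximity-ligated, PCR-amplified and sequenced on an Illumina NextSeq500. The binding signal of each hexamer is its read frequency for a factor divided by its frequency for the tag-only sample.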
# [2] = target: T2, ELK1 (Homo sapiens, UniProt P19419 1-428); conditions: protein: recombinant; tags: N-terminal GST; dsDNA, one strand shown
# T2 sequence: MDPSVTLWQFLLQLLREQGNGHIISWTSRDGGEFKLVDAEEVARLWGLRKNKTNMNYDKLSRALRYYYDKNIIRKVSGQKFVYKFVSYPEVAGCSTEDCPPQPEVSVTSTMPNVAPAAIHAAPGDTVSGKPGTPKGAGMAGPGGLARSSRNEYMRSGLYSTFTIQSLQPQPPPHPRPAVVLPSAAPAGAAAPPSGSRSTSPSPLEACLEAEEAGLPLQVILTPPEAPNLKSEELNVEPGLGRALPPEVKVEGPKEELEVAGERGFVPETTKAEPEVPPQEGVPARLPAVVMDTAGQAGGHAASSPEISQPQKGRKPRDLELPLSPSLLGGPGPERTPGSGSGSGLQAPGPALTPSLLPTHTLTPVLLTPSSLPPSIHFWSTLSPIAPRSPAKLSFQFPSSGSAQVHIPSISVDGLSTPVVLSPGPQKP
# Summary of the method: as §1
# [3] = target: T3, GABPA (Homo sapiens, UniProt Q06546 1-454); conditions: protein: recombinant; tags: N-terminal GST; dsDNA, one strand shown
# T3 sequence: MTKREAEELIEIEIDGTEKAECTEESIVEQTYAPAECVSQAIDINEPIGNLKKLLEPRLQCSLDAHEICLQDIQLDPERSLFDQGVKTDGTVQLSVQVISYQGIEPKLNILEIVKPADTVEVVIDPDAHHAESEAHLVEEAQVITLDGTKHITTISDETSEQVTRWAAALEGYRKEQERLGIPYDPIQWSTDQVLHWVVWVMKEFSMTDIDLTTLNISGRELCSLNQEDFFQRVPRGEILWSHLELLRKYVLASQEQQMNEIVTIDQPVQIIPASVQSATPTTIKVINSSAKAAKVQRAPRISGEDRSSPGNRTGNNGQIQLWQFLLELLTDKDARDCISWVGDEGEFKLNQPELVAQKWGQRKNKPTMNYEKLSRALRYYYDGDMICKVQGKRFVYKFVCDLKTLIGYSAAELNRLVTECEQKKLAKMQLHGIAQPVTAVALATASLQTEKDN
# Summary of the method: as §1
# [4] = target: T4, ERG (Homo sapiens, UniProt P11308 1-479); conditions: protein: recombinant; tags: N-terminal GST; dsDNA, one strand shown
# T4 sequence: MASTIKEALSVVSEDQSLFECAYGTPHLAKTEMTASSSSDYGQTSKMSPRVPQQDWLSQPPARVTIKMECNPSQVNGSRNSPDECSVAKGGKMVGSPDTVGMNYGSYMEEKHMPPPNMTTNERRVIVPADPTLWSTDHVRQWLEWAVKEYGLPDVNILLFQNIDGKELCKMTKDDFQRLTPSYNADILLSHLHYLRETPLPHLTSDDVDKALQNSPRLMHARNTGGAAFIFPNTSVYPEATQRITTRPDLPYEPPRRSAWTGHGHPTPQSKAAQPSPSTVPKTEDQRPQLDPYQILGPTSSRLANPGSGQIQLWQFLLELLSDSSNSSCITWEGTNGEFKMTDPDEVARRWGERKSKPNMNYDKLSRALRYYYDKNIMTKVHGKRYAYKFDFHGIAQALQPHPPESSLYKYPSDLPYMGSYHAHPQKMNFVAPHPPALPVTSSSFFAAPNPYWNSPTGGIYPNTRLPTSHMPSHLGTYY
# Summary of the method: as §1
# [5] = target: ELF1 (Homo sapiens, UniProt P32519 1-619); conditions: protein: recombinant; tags: N-terminal GST; dsDNA, one strand shown
# Summary of the method: as §1
# [6] = target: T5, EHF (Homo sapiens, UniProt Q9NZC4 1-300); conditions: protein: recombinant; tags: N-terminal GST; dsDNA, one strand shown
# T5 sequence: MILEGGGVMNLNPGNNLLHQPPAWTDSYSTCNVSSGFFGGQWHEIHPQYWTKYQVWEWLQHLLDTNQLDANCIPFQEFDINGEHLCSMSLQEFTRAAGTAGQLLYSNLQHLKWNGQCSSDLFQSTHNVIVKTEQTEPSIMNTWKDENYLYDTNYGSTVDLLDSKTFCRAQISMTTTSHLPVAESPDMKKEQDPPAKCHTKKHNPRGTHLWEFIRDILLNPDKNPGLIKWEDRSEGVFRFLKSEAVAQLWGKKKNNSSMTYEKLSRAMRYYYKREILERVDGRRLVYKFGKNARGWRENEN
# Summary of the method: as §1
# [7] = target: SPI1 (Homo sapiens, UniProt P17947 1-270); conditions: protein: recombinant; tags: N-terminal GST; dsDNA, one strand shown
# Summary of the method: as §1
# [8] = target: SPIB (Homo sapiens, UniProt Q01892 1-262); conditions: protein: recombinant; tags: N-terminal GST; dsDNA, one strand shown
# Summary of the method: as §1
# [9] = target: T6, ELK3 (Homo sapiens, UniProt P41970 1-407); conditions: protein: recombinant; tags: N-terminal GST; dsDNA, one strand shown
# T6 sequence: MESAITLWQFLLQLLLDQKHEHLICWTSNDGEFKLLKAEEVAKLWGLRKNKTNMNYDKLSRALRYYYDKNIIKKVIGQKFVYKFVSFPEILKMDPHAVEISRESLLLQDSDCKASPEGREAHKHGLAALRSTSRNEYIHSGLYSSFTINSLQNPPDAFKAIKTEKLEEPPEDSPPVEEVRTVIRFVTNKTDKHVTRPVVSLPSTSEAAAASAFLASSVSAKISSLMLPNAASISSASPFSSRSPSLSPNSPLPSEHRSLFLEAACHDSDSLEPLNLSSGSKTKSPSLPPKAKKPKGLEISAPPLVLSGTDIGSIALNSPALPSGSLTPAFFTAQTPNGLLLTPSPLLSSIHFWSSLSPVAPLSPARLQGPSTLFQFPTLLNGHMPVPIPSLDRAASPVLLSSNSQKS
# Summary of the method: as §1
# [10] = target: T7, FEV (Homo sapiens, UniProt Q99581 1-238); conditions: protein: recombinant; tags: N-terminal GST; dsDNA, one strand shown
# T7 sequence: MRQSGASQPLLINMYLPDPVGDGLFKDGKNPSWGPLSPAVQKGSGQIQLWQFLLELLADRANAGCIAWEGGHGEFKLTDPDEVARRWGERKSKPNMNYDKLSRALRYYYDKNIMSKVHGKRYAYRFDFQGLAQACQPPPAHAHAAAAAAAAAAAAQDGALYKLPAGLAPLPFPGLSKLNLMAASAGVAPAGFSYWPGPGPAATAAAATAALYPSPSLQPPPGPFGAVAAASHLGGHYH
# Summary of the method: as §1
# [11] = target: ETV5 (Homo sapiens, UniProt P41161 1-510); conditions: protein: recombinant; tags: N-terminal GST; dsDNA, one strand shown
# Summary of the method: as §1
# [12] = target: HSF1 (Homo sapiens, UniProt Q00613 1-529); conditions: protein: recombinant; tags: N-terminal GST; chain copies: 3; dsDNA, one strand shown
# Summary of the method: as §1
# [13] = target: T8, SPIC (Homo sapiens, UniProt Q8N5J4 1-248); conditions: protein: recombinant; tags: N-terminal GST; dsDNA, one strand shown
# T8 sequence: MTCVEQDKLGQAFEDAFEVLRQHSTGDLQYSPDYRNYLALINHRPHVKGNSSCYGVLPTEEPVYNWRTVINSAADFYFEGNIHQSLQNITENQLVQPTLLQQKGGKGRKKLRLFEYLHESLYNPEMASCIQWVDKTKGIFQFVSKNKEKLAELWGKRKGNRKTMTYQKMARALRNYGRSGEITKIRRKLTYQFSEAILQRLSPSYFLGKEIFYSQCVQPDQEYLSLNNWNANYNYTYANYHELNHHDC
# Summary of the method: as §1
# [14] = target: ELF4 (Homo sapiens, UniProt Q99607 1-663); conditions: protein: recombinant; tags: N-terminal GST; dsDNA, one strand shown
# Summary of the method: as §1
# [15] = target: T9, ELK4 (Homo sapiens, UniProt P28324-2 1-405); conditions: protein: recombinant; tags: N-terminal GST; dsDNA, one strand shown
# T9 sequence: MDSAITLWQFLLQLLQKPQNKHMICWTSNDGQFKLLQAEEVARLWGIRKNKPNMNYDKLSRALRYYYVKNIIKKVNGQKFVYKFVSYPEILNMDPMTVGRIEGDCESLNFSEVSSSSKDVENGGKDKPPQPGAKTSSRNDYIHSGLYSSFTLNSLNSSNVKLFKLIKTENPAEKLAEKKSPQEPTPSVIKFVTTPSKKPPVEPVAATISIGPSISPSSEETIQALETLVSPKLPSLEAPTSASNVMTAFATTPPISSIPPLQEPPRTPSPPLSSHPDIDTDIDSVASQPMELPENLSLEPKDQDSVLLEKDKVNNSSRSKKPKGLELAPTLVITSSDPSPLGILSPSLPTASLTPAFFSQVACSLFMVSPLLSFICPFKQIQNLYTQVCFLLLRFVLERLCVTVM
# Summary of the method: as §1
# [16] = target: T10, ETV2 (Homo sapiens, UniProt O00321 1-342); conditions: protein: recombinant; tags: N-terminal GST; dsDNA, one strand shown
# T10 sequence: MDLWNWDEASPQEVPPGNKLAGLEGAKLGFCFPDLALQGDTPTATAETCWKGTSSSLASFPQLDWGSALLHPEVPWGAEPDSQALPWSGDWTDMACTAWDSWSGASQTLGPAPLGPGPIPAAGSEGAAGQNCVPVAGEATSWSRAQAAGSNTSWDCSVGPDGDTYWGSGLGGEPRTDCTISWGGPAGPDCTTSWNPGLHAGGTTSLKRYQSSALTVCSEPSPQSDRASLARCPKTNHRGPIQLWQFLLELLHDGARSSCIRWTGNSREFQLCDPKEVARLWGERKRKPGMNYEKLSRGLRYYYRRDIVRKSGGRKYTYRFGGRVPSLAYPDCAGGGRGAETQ
# Summary of the method: as §1
# [17] = target: T11, ELF3 (Homo sapiens, UniProt P78545 1-371); conditions: protein: recombinant; tags: N-terminal GST; dsDNA, one strand shown
# T11 sequence: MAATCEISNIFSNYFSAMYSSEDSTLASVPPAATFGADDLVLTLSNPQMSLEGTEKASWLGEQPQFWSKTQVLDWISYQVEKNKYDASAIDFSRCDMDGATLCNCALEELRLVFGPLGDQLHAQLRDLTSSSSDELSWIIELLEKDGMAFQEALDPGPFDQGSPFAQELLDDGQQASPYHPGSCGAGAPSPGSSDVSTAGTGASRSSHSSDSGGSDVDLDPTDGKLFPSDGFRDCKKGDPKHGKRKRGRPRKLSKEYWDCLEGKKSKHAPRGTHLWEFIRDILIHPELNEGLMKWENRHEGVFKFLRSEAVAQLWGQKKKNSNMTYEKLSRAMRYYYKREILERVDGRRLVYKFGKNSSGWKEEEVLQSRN
# Summary of the method: as §1
# [18] = target: CRX (Homo sapiens, UniProt O43186 1-299); conditions: protein: recombinant; tags: N-terminal GST; dsDNA, one strand shown
# Summary of the method: as §1
# [19] = target: ETV1 (Homo sapiens, UniProt P50549 1-477); conditions: protein: recombinant; tags: N-terminal GST; dsDNA, one strand shown
# Summary of the method: as §1
# Sequence of ELF1 (P32519 whole entry): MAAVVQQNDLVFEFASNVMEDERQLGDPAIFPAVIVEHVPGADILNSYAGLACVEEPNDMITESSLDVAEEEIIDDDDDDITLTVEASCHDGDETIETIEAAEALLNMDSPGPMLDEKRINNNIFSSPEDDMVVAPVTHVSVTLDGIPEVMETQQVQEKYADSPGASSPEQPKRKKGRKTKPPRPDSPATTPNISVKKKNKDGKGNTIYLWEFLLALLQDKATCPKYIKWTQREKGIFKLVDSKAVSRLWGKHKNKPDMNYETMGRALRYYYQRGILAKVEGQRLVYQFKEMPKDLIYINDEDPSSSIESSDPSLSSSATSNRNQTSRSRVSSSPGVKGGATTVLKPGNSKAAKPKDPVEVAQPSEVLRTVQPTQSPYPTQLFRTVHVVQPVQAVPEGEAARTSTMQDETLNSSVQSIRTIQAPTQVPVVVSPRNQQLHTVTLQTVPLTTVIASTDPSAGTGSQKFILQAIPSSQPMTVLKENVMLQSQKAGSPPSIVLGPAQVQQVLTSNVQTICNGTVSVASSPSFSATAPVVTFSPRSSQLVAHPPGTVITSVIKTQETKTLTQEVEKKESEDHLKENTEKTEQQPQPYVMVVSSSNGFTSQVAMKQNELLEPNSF
# Sequence of ELF4 (Q99607 whole entry): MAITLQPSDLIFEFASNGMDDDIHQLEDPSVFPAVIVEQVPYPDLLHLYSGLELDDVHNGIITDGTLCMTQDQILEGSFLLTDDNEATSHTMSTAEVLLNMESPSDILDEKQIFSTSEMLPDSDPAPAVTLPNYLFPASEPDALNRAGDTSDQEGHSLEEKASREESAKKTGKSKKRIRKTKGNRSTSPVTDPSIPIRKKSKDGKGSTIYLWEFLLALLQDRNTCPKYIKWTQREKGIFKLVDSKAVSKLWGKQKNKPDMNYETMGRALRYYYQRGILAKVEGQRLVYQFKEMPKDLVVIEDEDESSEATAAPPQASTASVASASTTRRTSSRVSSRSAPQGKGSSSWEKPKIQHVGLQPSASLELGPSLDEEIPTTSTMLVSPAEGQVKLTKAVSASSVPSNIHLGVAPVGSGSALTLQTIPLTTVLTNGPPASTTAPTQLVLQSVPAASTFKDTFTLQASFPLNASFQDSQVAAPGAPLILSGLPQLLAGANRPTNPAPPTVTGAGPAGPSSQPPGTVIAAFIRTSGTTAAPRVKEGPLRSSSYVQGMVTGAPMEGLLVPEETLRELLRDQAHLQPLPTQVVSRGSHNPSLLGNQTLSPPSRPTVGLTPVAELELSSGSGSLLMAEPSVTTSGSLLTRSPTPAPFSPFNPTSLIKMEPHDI
# Sequence of ETV5 (P41161 whole entry): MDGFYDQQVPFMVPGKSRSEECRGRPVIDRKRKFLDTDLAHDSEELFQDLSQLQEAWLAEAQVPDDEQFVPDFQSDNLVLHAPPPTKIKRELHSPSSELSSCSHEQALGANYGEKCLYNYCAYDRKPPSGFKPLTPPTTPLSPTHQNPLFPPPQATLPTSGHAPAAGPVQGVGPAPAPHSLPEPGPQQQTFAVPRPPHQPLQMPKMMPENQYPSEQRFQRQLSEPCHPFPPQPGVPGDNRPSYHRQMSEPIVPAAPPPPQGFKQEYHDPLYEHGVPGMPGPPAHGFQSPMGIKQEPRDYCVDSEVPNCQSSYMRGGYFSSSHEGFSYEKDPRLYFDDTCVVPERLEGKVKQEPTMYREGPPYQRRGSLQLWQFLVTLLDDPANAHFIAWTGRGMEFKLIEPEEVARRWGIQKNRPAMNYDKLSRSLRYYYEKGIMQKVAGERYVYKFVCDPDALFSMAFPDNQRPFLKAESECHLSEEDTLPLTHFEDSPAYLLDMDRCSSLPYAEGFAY
# Sequence of HSF1 (Q00613 whole entry): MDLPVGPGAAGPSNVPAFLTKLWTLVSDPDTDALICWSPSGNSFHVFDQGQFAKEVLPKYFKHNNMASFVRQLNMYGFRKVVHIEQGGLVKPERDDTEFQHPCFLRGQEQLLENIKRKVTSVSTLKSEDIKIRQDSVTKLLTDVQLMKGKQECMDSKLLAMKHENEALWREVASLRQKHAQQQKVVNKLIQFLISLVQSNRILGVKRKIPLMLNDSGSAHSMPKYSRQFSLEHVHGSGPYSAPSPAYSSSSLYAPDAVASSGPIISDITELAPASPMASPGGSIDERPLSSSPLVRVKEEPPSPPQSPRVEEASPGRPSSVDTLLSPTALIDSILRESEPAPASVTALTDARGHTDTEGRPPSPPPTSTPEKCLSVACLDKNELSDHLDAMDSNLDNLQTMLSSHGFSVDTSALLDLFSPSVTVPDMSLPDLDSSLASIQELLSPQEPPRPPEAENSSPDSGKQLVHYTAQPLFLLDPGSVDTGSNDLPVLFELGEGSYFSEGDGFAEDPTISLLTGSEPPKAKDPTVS
# Sequence of SPIB (Q01892 whole entry): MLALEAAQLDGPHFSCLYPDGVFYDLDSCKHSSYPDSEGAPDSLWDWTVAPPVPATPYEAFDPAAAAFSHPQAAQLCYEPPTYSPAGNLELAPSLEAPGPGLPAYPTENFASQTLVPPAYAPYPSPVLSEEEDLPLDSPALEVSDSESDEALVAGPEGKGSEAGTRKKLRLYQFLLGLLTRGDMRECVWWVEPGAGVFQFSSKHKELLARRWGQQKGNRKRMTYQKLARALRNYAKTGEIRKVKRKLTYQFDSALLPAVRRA
# Sequence of ETV1 (P50549 whole entry): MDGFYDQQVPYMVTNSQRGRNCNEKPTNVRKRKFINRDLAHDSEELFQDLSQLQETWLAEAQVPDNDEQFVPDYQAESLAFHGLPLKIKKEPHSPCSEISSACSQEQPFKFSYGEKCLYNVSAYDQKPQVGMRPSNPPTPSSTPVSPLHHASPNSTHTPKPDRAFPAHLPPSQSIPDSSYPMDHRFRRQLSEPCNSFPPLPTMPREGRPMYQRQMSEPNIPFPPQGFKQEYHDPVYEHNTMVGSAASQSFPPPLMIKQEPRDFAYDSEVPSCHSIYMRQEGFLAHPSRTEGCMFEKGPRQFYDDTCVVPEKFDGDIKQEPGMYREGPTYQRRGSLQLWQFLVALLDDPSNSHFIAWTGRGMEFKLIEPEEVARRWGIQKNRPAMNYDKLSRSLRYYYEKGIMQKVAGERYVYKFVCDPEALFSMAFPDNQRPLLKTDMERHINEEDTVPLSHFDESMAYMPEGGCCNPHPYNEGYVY
# Sequence of CRX (O43186 whole entry): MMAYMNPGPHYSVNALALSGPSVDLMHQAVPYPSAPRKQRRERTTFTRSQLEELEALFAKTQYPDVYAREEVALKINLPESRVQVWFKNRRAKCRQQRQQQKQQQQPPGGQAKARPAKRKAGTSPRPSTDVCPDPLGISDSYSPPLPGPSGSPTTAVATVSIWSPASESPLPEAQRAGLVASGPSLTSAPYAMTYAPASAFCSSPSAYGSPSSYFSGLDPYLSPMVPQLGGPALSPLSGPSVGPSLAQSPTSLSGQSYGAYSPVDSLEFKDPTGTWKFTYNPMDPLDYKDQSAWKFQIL
sequence,measurement,setting,value
AATATT,binding signal,[1],"1.39 fold enrichment (6-mer frequency, TF over GST control)"
same,binding signal,[2],"1.29 fold enrichment (6-mer frequency, TF over GST control)"
same,binding signal,[3],"1.29 fold enrichment (6-mer frequency, TF over GST control)"
same,binding signal,[4],"1.18 fold enrichment (6-mer frequency, TF over GST control)"
same,binding signal,[5],"1.36 fold enrichment (6-mer frequency, TF over GST control)"
same,binding signal,[6],"1.32 fold enrichment (6-mer frequency, TF over GST control)"
same,binding signal,[7],"1.23 fold enrichment (6-mer frequency, TF over GST control)"
same,binding signal,[8],"1.34 fold enrichment (6-mer frequency, TF over GST control)"
same,binding signal,[9],"1.42 fold enrichment (6-mer frequency, TF over GST control)"
same,binding signal,[10],"1.3 fold enrichment (6-mer frequency, TF over GST control)"
same,binding signal,[11],"1.4 fold enrichment (6-mer frequency, TF over GST control)"
same,binding signal,[12],"1.93 fold enrichment (6-mer frequency, TF over GST control)"
same,binding signal,[13],"1.45 fold enrichment (6-mer frequency, TF over GST control)"
same,binding signal,[14],"1.38 fold enrichment (6-mer frequency, TF over GST control)"
same,binding signal,[15],"1.35 fold enrichment (6-mer frequency, TF over GST control)"
same,binding signal,[16],"1.23 fold enrichment (6-mer frequency, TF over GST control)"
same,binding signal,[17],"1.36 fold enrichment (6-mer frequency, TF over GST control)"
same,binding signal,[18],"1.61 fold enrichment (6-mer frequency, TF over GST control)"
same,binding signal,[19],"1.36 fold enrichment (6-mer frequency, TF over GST control)"
